Experimental data: PubChem BioAssay (NCATS)
Results filed as inconclusive are left out. Active and inactive are the calls of the source. Calls come from the whole dose curve; as a rule, active = well fitted curve in the direction sought with a large enough effect; inconclusive = small, poorly fitted or top-dose-only effect, or another doubt; inactive = no such curve, though single readings can be large; an effect the other way counts as inactive or inconclusive. Positions of bridges follow the written chain, without caps; N, C: chain ends. Non-standard residues stand in square brackets, D forms with d. Residues, ends and D or L forms follow the SMILES beside them. ξ: configuration not given here. *: point of attachment. Octanoyl(6-Me) = CCC(C)CCCCC(=O)*; ξThr(3R) = C[C@@H](O)C(N)C(=O)O; dDab = NCC[C@@H](N)C(=O)O; Dab = NCC[C@H](N)C(=O)O

Columns and labels:
[1] = qHTS of pediatric cancer cell lines to identify multiple opportunities for drug repurposing: Primary screen for MG 63 (6-TG R) cells (AID 1347105); note: nearly all actives have a fitted effect of over 50% in size
In short: (§1)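 Cells seeded at 500-1,000 cells/well in growth media, rested 5 hours at 37 degrees C, 5% CO2, then dosed; MIPE compounds at 11-point (from 0.78 nM) and NPC at 8-point (from 0.59 nM) final concentrations. Viability by CellTiter-Glo luminescence after 48 hours.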

[2] = qHTS of pediatric cancer cell lines to identify multiple opportunities for drug repurposing: Primary screen for control Hh wild type fibroblast cells (AID 1347106); note: nearly all actives have a fitted effect of over 55% in size
In short: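 Viability after 48 h compound treatment at 37C, 500-1,000 cells/well, read as ATP luminescence with CellTiter-Glo. Primary screens used 11-point (MIPE, 0.78 nM-46 µM) or 8-point (NPC, 0.59 nM-46 µM) final concentrations; follow-up screens used 11-point dilutions.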

[3] = qHTS of pediatric cancer cell lines to identify multiple opportunities for drug repurposing: Primary screen for Rh30 cells (AID 1347107); note: nearly all actives have a fitted effect of over 75% in size
In short: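 Cells (500-1,000/well) in growth media were settled 5 h at 37 degrees C, then given compounds for 48 h. Viability was read as CellTiter-Glo luminescence. Primary runs used MIPE at 11 points (0.78 nM-46 µM) and NPC at 8 points (0.59 nM-46 µM); follow-ups used 11 points.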

[4] = qHTS of pediatric cancer cell lines to identify multiple opportunities for drug repurposing: Primary screen for Rh41 cells (AID 1347108); note: nearly all actives have a fitted effect of over 70% in size
In short: as §1

Measured: Potency
Potency is the fitted concentration of half-maximal effect.

C=C1C[C@@]2(O)O[C@@]3(C[C@H]2C(C)C)[C@H](C)CC[C@H]13
inactive: all assays above

CC[C@H](CC[C@@H](C)[C@H]1CC[C@H]2[C@@H]3CC=C4C[C@@H](O)CC[C@]4(C)[C@@H]3CC[C@]12C)C(C)C
inactive: [1] | [2] | [3]

COc1ccc(CCC(=O)c2c(O)cc(O[C@@H]3O[C@H](CO)[C@@H](O)[C@H](O)[C@@H]3O[C@@H]3O[C@@H](C)[C@H](O)[C@@H](O)[C@@H]3O)cc2O)cc1O
active: [2] 3.72 µM
inactive: [1]

Cc1cncc2cccc(S(=O)(=O)N3CCCN(C(=O)CN)C[C@@H]3C)c12
inactive: [1] | [2]

CN(C)CC[C@H](c1ccc(Cl)cc1)c1ccccn1
inactive: [1] | [2] | [3]

NC[C@H]1O[C@H](O[C@H]2[C@@H](O)[C@@H](O[C@H]3O[C@H](CO)[C@@H](O)[C@H](N)[C@@H]3O)[C@H](N)C[C@@H]2N)[C@H](N)C[C@H]1O
inactive: all assays above

C[C@H]1C[C@H]2[C@@H]3CCC4=CC(=O)C=C[C@]4(C)[C@@H]3C(=O)C[C@]2(C)[C@@]1(O)C(=O)CO
inactive: all assays above

COc1ccc2cc([S+]([O-])Cc3ncc(C)c(OC)c3C)nc2c1
inactive: all assays above

O=C(C[C@@H]1CC=CCCC(=O)O[C@H](c2ccccc2)CNC1=O)NCc1ccc(Cl)cc1
inactive: all assays above

Cn1cnc2c(F)c(Nc3ccc(Br)cc3F)c(C(=O)NOCCO)cc21
inactive: all assays above

CC1(C)[C@H](O[C@H]2O[C@H](C(=O)O)[C@@H](O)[C@H](O)[C@H]2O[C@@H]2O[C@H](C(=O)O)[C@@H](O)[C@H](O)[C@H]2O)CC[C@@]2(C)[C@H]1CC[C@]1(C)[C@H]2C(=O)C=C2[C@H]3C[C@@](C)(C(=O)O)CC[C@]3(C)CC[C@]21C
inactive: all assays above

O=C(NNC(=O)c1ccc(CNS(=O)(=O)c2ccc(F)c(Cl)c2)cc1)c1ccccc1
inactive: all assays above

CC(O)(C#Cc1ccc2c(c1)N(c1nc(N)ncc1Cl)CC2)c1nccs1 (configuration not stated)
active: [1] 9.35 µM
inactive: all other assays above

C[N+]1(C)[C@@H]2C[C@@H](OC(=O)C(O)(c3cccs3)c3cccs3)C[C@H]1[C@@H]1O[C@@H]12
inactive: all assays above

C[C@H]1O[C@H](O[C@H]2[C@H](O)[C@@H](O)[C@@H](O[C@H]3[C@H](O)[C@@H](O)C(O)O[C@H]3CO)O[C@H]2CO)[C@H](O)[C@@H](O)[C@H]1N[C@H]1C=C(CO)[C@@H](O)[C@H](O)[C@@H]1O (some centres not stated)
inactive: all assays above

Nc1nc(=O)n([C@H]2C[C@H](O)[C@@H](CO)O2)cc1F
inactive: all assays above

OC[C@H]1OC(O)C[C@@H](O)[C@H]1O (some centres not stated)
inactive: all assays above

Cc1cn([C@@H]2O[C@H](CO)[C@@H](O)[C@H]2F)c(=O)[nH]c1=O
inactive: all assays above

NC(=O)c1ncn([C@@H]2O[C@H](CO)[C@@H](O)[C@@H]2O)c1N
inactive: all assays above

C=C[C@@H]1CN2CCC1C[C@H]2[C@H](O)c1ccnc2ccc(OC)cc12 (some centres not stated)
inactive: all assays above

CC(C)n1cnc2c(NCCc3ccc(O)cc3)nc(-c3csc4ccccc34)nc21
inactive: [2]
active: [1] 18.7 µM | [3] 18.7 µM | [4] 11.8 µM

CN[C@H](CC(C)C)C(=O)N[C@H]1C(=O)N[C@@H](CC(N)=O)C(=O)N[C@@H]2C(=O)N[C@H]3C(=O)N[C@H](C(=O)N[C@H](C(=O)O)c4cc(O)cc(O)c4-c4cc3ccc4O)[C@H](O)c3ccc(c(Cl)c3)Oc3cc2cc(c3O[C@@H]2O[C@H](CO)[C@@H](O)[C@H](O)[C@@H]2O[C@H]2C[C@](C)(N)[C@H](O)[C@H](C)O2)Oc2ccc(cc2Cl)[C@H]1O
inactive: all assays above

O=C(CN1C(=O)C2(CCCC2)NC[C@H]1c1cc(F)cc(F)c1)Nc1ccc2c(c1)C[C@@]1(C2)C(=O)Nc2ncccc21
inactive: all assays above

CC(=O)N[C@H]1[C@@H]([C@H](O)[C@H](O)CO)OC(C(=O)O)=C[C@@H]1N=C(N)N
inactive: all assays above

CCCc1nc(C(C)(C)O)c(C(=O)O)n1Cc1ccc(-c2ccccc2-c2nn[nH]n2)cc1
inactive: all assays above

CCC(C)CCCCC(=O)N[C@@H](CCN)C(=O)NC(C(=O)N[C@H](CCN)C(=O)N[C@@H]1CCNC(=O)C([C@@H](C)O)NC(=O)[C@@H](CCN)NC(=O)[C@@H](CCN)NC(=O)[C@@H](CC(C)C)NC(=O)[C@H](Cc2ccccc2)NC(=O)[C@H](CCN)NC1=O)[C@@H](C)O (stereo partly drawn) ({Octanoyl(6-Me)}-[Dab][ξThr(3R)][dDab][dDab][Dab]F[dL][dDab][dDab][ξThr(3R)]; lactam 4-C)
inactive: all assays above

C[C@H]1COc2c(N3CCN(C)CC3)c(F)cc3c(=O)c(C(=O)O)cn1c23
inactive: all assays above
